Many of the other results were omitted from the sample, so hits are more common in it than they were.
miR-122 inh: miR-122 suppressors via Renilla sensor increase, primary screen, cell-based, Huh7 psiCHECK-miR122, Renilla luciferase, single point; 48 h; activation, % at 12.5 µM; 340,000 compounds, 0.14% hits; AID 623901, 2012;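 active = mean activation of 30% or more, with every replicate also reaching 30%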;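 also: higher luciferase signal means stronger suppression of miR-122 activity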
Numbers stand for hits; i = inactive.

SMILES	miR-122 inh
COc1ccc(NC(=O)COC(=O)CCCc2c[nH]c3ccccc23)cc1	36
CO[C@@H]1CN(C)C(=O)c2ccc(NC(=O)c3ccc(Oc4ccccc4)cc3)cc2OC[C@H](C)NC[C@@H]1C	36.6
C[C@H]1CN([C@@H](C)CO)C(=O)c2cc(-c3cccnc3)cnc2O[C@H]1CN(C)S(C)(=O)=O	i
COc1cccc(C#Cc2ccc3c(c2)O[C@@H](CN(C)S(=O)(=O)c2ccccc2F)[C@H](C)CN([C@@H](C)CO)S3(=O)=O)c1	i
C[C@H](O)C#Cc1ccc2c(c1)O[C@@H](CN(C)C)[C@H](C)CN([C@@H](C)CO)S2(=O)=O	i
COc1ccc(NC(=O)N(C)C[C@H]2Oc3ncc(C4=CCCC4)cc3C(=O)N([C@H](C)CO)C[C@@H]2C)cc1	i
C[C@H](CO)N1C[C@H](C)[C@H](CN(C)Cc2cccc(C(=O)O)c2)Oc2ncc(C#CCc3ccccc3)cc2C1=O	i
C[C@@H]1CN([C@@H](C)CO)S(=O)(=O)c2ccc(-c3cncnc3)cc2O[C@H]1CN(C)Cc1cncnc1	i
COCC(=O)N(C)C[C@H]1Oc2ncc(C#Cc3ccncc3)cc2C(=O)N([C@H](C)CO)C[C@@H]1C	i
Cn1cnc(S(=O)(=O)N2C[C@@H](O)COC[C@H]3O[C@@H](CC(=O)NC4CCCC4)CC[C@@H]32)c1	i
CN(C)S(=O)(=O)c1cccc(NC(=S)N/N=C/c2ccc(O)c(O)c2O)c1	69.8
CCC(=O)N1[C@H](CO)[C@H](c2ccccc2)[C@@H]1CN(CC)C(=O)c1ccccc1	36.4
Cc1ccc(S(=O)(=O)Nc2ccc3ccccc3c2)cc1	i
C/C=C/c1cnc2c(c1)C(=O)N([C@H](C)CO)C[C@@H](C)[C@@H](CN(C)S(=O)(=O)c1ccc(C)cc1)O2	i
CCCNC(=O)C[C@H]1CC[C@@H]2[C@@H](COc3ccc(NC(=O)c4ccc(C(F)(F)F)cc4)cc3C(=O)N2C)O1	45
CC(=O)N1[C@H](CN(C(=O)c2ccc(F)cc2)C(C)C)[C@H](c2ccccc2)[C@@H]1CO	67
O=C1NC(=O)/C(=C\c2ccccc2OCc2ccc([N+](=O)[O-])cc2)N1	37.2
C[C@@H]1CN([C@H](C)CO)C(=O)c2cc(C#CC3(O)CCCC3)cnc2O[C@H]1CN(C)Cc1cncnc1	i
CCCC#Cc1ccc2c(c1)O[C@@H](CN(C)S(C)(=O)=O)[C@H](C)CN([C@@H](C)CO)S2(=O)=O	i
Cc1ccc(C(=O)N/N=C\c2ccc[nH]2)cc1[N+](=O)[O-]	69
O=C(Nc1ccc(OC(F)F)cc1)Nc1cccc(C(F)(F)F)c1	44
CC(C)C#Cc1ccc2c(c1)O[C@@H](CN(C)C(=O)CC1CC1)[C@H](C)CN([C@@H](C)CO)S2(=O)=O	i
CCOc1ccc(NC(=S)N(CCCN2CCCC2)Cc2cccn2Cc2ccc(Cl)cc2)cc1	33
C[C@H]1CN([C@@H](C)CO)C(=O)c2cc(-c3ccccc3F)cnc2O[C@H]1CN(C)Cc1ccccc1F	i
COCC#Cc1cnc2c(c1)C(=O)N([C@H](C)CO)C[C@H](C)[C@@H](CN(C)C(=O)Nc1ccccc1OC)O2	i
SMILES	miR-122 inh
COCC#Cc1ccc2c(c1)O[C@@H](CN(C)C(C)=O)[C@@H](C)CN([C@@H](C)CO)S2(=O)=O	i
COCC(=O)N(C)C[C@@H]1Oc2cc(C#CC3CC3)ccc2S(=O)(=O)N([C@@H](C)CO)C[C@@H]1C	i
CCOC(=O)CSc1nc2ccccc2c(=O)n1CC1CCC(C(=O)NCc2ccco2)CC1 (stereo not given)	i
COc1ccc(NC(=O)N2CCCCN3[C@H](CO)[C@H](c4ccc(C#CCC(C)C)cc4)[C@H]3C2)cc1	34
COCC#Cc1ccc2c(c1)O[C@H](CN(C)C(C)=O)[C@@H](C)CN([C@H](C)CO)S2(=O)=O	i
C[C@H]1CN([C@@H](C)CO)S(=O)(=O)c2ccc(-c3ccccc3)cc2O[C@@H]1CN(C)C(=O)CC1CC1	i
C[C@@H]1CN([C@H](C)CO)C(=O)c2cc(C#CCC3CCCC3)cnc2O[C@H]1CN(C)C(=O)CC1CC1	i
COc1cccc(NS(=O)(=O)c2c(C)cc(C)cc2C)c1	i
CCC(=O)Nc1ccc2c(c1)OC[C@H](C)N(C(=O)c1ccncc1)C[C@@H](C)[C@@H](OC)CN(C)C2=O	i
CC(C)NC(=O)N(C)C[C@H]1Oc2cc(C3=CCCCC3)ccc2S(=O)(=O)N([C@@H](C)CO)C[C@H]1C	i
C[C@@H]1CN([C@@H](C)CO)S(=O)(=O)c2ccc(-c3ccccc3)cc2O[C@@H]1CN(C)C(=O)CC1CC1	i
COc1cccc(-c2cnc3c(c2)C(=O)N([C@H](C)CO)C[C@@H](C)[C@@H](CN(C)CC2CCOCC2)O3)c1	i
CCOc1ccc(NS(=O)(=O)c2ccc(NC(=S)NC(=O)C(C)C)cc2)cc1	i
COc1ccc(C#Cc2ccc3c(c2)O[C@H](CN(C)C)[C@H](C)CN([C@@H](C)CO)S3(=O)=O)cc1	i
C[C@H]1CN([C@@H](C)CO)C(=O)c2cc(C#Cc3ccccn3)cnc2O[C@@H]1CN(C)CC1CCOCC1	i
C[C@@H]1CN([C@H](C)CO)C(=O)c2cc(-c3ccc(F)cc3)cnc2O[C@@H]1CN(C)CC1CCOCC1	i
COc1ccccc1S(=O)(=O)N(C)C[C@H]1Oc2ncc(-c3ccc(C)cc3)cc2C(=O)N([C@@H](C)CO)C[C@@H]1C	i
O=C(Cc1ccccc1)N1C[C@H]2[C@@H](c3ccccc31)[C@@H](CO)N2C(=O)C1CCCCC1	i
CCc1c(C(=O)NCc2ccccc2Cl)[nH]c(C)c1C(C)=O	i
CCC(=O)N1C[C@H](C)[C@@H](OC)CN(C)C(=O)c2ccc(NS(C)(=O)=O)cc2OC[C@H]1C	i
Cc1ccc(S(=O)(=O)Nc2cccc3cccnc23)c([N+](=O)[O-])c1	i
CC(C)CC#Cc1cnc2c(c1)C(=O)N([C@H](C)CO)C[C@H](C)[C@H](CN(C)C(=O)NC1CCCC1)O2	i
C[C@@H]1CN([C@H](C)CO)S(=O)(=O)c2ccc(/C=C/c3ccccc3)cc2O[C@@H]1CN(C)C(=O)c1ccccc1	i
COc1ccc(C#Cc2cnc3c(c2)C(=O)N([C@H](C)CO)C[C@@H](C)[C@H](CN(C)CC2CCOCC2)O3)cc1	i
COc1ccccc1-c1cnc2c(c1)C(=O)N([C@H](C)CO)C[C@@H](C)[C@@H](CN(C)C(=O)CN(C)C)O2	i
SMILES	miR-122 inh
COc1ccc(C#Cc2ccc([C@@H]3[C@H](CO)N4CCCCN(C(=O)Nc5ccccc5)C[C@@H]34)cc2)cc1	36
C[C@H](CO)N1C[C@H](C)[C@H](CN(C)Cc2ccc(F)cc2)Oc2ncc(-c3ccccc3)cc2C1=O	i
C[C@@H]1CN([C@H](C)CO)S(=O)(=O)c2ccc(-c3ccccc3)cc2O[C@H]1CN(C)Cc1cncnc1	i
C[C@H](CO)N1C[C@H](C)[C@H](CN(C)Cc2ccncc2)Oc2ncc(-c3cccc(F)c3)cc2C1=O	i
COc1cccc(NC(=O)N(C)C[C@@H]2Oc3cc(C#Cc4ccccc4)ccc3S(=O)(=O)N([C@H](C)CO)C[C@H]2C)c1	i
C[C@@H]1CN([C@H](C)CO)S(=O)(=O)c2ccc(C#Cc3cccnc3)cc2O[C@@H]1CN(C)CC1CCOCC1	i
